PubChem BioAssay (EPA / NIEHS)
“And” between values parts separate entries of the source, which are not always exact repeats. Identical values can stand only once. Records with an inconclusive call do not appear. Some structures have more than one record in an assay (separate samples or runs), and their calls can disagree. The source made the active and inactive calls. The calls were made as follows: active = hit-call score of the fitted dose curve at least 0.9, where 1 is the maximum; inconclusive = response in the unintended direction; inactive = score below 0.9.

Key:
[1] = biological target: human Elastase, ELANE (gene 1991) (UniProt P08246); experiment: NVS_ENZ_hElastase: NovaScreen (NVS) Enzymatic Assay for human Elastase (AID 2283153)
Sequence of human Elastase, ELANE (gene 1991) (P08246 whole entry, looked up): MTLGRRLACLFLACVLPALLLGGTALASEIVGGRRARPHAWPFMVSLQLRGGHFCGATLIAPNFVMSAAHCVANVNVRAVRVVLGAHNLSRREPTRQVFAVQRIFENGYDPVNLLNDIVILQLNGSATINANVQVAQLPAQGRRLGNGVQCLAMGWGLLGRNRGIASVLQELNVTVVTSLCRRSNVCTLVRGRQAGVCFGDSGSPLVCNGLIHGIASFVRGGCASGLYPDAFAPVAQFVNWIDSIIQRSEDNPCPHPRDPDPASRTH
Outline: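 Cell-free elastase from human neutrophils, 1.5 h after dosing, activity read by absorbance. Primary screen in duplicate at 25 uM; hits (e.g., 30% inhibition) rerun in singleton concentration-response up to 50 uM, fitted versus DMSO.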

[2] = biological target: human Esterase Plasma (ES), BCHE (gene 590) (UniProt P06276); experiment: NVS_ENZ_hES: NovaScreen (NVS) Enzymatic Assay for human Esterase Plasma (ES) (AID 2283157)
Sequence of human Esterase Plasma (ES), BCHE (gene 590) (P06276 whole entry, looked up): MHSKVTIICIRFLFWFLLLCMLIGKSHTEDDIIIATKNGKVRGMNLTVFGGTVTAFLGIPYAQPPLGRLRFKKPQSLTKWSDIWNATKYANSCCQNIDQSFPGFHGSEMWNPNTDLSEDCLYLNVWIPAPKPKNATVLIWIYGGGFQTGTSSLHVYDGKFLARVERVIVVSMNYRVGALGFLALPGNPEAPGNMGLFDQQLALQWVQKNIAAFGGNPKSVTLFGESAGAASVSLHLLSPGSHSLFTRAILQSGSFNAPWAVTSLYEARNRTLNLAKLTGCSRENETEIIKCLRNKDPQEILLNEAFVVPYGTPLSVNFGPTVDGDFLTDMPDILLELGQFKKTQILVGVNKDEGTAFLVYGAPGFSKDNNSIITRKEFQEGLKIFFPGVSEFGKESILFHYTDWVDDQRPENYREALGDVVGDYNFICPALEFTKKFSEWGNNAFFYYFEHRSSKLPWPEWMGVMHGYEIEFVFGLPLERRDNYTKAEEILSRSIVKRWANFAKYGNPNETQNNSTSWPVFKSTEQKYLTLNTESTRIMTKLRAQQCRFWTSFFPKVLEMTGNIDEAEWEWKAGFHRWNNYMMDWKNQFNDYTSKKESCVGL
Outline: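 Cell-free enzyme assay using esterase extracted from human plasma; colorimetric absorbance read 0.25 hour after dosing. Single-concentration duplicate screen at 25 uM, then concentration-response up to 50 uM; loss of signal scored against DMSO baseline.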

[3] = biological target: human Ephrin type-B Receptor 1 (EphB1), EPHB1 (gene 2047) (UniProt P54762); experiment: NVS_ENZ_hEphB1: NovaScreen (NVS) Enzymatic Assay for human Ephrin type-B Receptor 1 (EphB1) (AID 2283154)
Sequence of human Ephrin type-B Receptor 1 (EphB1), EPHB1 (gene 2047) (P54762 whole entry, looked up): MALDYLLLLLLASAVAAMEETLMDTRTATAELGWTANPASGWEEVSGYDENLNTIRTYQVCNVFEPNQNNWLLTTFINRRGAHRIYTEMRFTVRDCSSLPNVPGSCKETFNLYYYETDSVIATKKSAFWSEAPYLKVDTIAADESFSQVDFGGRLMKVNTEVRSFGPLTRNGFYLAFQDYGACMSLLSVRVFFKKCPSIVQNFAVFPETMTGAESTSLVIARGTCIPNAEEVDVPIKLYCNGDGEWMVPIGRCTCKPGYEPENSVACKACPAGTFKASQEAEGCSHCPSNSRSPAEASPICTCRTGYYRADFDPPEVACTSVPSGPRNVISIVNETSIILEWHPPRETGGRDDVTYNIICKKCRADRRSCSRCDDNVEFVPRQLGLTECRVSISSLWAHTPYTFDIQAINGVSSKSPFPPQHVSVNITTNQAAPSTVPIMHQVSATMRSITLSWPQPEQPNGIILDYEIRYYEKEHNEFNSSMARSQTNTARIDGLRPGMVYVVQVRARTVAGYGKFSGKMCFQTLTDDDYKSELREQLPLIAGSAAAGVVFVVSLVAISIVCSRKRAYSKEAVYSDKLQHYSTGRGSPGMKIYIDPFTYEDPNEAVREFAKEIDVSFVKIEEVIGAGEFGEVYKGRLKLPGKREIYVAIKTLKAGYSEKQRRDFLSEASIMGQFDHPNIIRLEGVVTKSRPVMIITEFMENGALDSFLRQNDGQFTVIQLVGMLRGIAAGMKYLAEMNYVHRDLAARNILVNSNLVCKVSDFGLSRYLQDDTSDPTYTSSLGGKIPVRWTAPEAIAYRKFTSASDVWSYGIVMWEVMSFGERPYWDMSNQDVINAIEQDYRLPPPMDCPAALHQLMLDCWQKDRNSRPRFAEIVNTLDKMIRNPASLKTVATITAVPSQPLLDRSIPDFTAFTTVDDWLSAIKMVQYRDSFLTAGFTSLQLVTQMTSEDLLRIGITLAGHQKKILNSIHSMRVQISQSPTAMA
Outline: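 Cell-free kinase assay with recombinant enzyme, fluorescent substrate and electrophoretic mobility-shift separation of substrate and product; read 1 h after dosing. Single-concentration duplicate screen at 25 uM; loss of signal versus DMSO baseline.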

[4] = biological target: human Casein Kinase 2- alpha 2 beta 2 (CK2a2b2), CSNK2A1 (gene 1457) (UniProt P68400); experiment: NVS_ENZ_hCK2a2b2: NovaScreen (NVS) Enzymatic Assay for human Casein Kinase 2- alpha 2 beta 2 (CK2a2b2) (AID 2283147)
Sequence of human Casein Kinase 2- alpha 2 beta 2 (CK2a2b2), CSNK2A1 (gene 1457) (P68400 whole entry, looked up): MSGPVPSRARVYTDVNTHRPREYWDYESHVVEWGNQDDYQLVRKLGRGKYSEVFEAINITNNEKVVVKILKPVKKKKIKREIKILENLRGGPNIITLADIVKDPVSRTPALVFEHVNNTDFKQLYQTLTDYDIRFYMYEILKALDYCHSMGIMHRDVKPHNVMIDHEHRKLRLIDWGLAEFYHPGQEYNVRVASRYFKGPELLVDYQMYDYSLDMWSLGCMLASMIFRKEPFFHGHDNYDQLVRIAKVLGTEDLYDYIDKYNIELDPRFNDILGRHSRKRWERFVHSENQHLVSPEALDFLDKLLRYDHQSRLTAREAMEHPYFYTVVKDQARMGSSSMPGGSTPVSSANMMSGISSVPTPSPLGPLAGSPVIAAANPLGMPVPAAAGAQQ
Outline: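 Cell-free recombinant CK2 α2β2 holoenzyme with a fluorescent peptide substrate; product separated by electrophoretic mobility shift and read 1 h after dosing. Single-point screen at 25 uM in duplicate; actives were followed with concentration-response up to 50 uM versus DMSO.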

[5] = biological target: human Mitogen-Activated Protein Kinase 1 (MAPK 1), MAPK1 (gene 5594) (UniProt P28482); experiment: NVS_ENZ_hMAPK1: NovaScreen (NVS) Enzymatic Assay for human Mitogen-Activated Protein Kinase 1 (MAPK 1) (AID 2283175)
Outline: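 Cell-free recombinant human MAPK1 enzymatic assay, fluorescence/electrophoretic mobility shift read at 1 h; loss of signal vs DMSO. Primary screen in duplicate at 25 uM; actives (e.g. ≥30% inhibition) run as concentration-response up to 50 uM.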

[6] = biological target: Mitogen-activated protein kinase 3 (Homo sapiens) (UniProt P27361); experiment: NVS_ENZ_hMAPK3: NovaScreen (NVS) Enzymatic Assay for human Mitogen-Activated Protein Kinase 3 (MAPK 3) (AID 2283177)
Sequence of Mitogen-activated protein kinase 3 (Homo sapiens) (P27361 whole entry, looked up): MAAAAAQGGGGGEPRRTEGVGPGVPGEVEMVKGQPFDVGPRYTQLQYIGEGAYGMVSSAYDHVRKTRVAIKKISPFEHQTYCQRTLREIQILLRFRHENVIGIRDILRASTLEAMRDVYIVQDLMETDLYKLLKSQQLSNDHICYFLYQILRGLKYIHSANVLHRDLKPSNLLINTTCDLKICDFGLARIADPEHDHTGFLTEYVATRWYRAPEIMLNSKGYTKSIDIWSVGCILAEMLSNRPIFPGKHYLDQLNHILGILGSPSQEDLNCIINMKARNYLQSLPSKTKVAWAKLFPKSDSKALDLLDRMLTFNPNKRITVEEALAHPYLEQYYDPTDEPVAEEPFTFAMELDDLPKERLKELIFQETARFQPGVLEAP
Outline: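 Cell-free enzymatic assay with recombinant protein and specific substrate; fluorescence and electrophoretic mobility shift read-out 1 h after dosing. Primary screen duplicate at 25 uM; actives then run in concentration-response up to 50 uM, loss of signal versus DMSO.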

[7] = biological target: human Casein Kinase 1-delta (CK1D), CSNK1D (gene 1453) (UniProt P48730); experiment: NVS_ENZ_hCK1D: NovaScreen (NVS) Enzymatic Assay for human Casein Kinase 1-delta (CK1D) (AID 2283148)
Sequence of human Casein Kinase 1-delta (CK1D), CSNK1D (gene 1453) (P48730 whole entry, looked up): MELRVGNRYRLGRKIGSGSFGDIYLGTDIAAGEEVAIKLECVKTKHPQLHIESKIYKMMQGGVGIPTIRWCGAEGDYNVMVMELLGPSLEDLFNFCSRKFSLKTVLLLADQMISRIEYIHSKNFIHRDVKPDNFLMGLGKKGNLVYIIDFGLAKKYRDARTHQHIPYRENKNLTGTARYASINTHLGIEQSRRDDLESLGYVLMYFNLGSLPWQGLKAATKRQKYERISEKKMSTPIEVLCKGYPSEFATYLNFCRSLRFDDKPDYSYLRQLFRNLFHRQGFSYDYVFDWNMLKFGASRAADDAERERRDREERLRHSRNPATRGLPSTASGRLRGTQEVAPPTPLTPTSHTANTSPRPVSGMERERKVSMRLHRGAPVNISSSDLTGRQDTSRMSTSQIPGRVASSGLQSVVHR
Outline: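 Recombinant human CK1-delta, cell-free; fluorescent substrate with electrophoretic mobility-shift separation of product, read 1 h after dosing. Single 25 uM duplicate screen, then concentration-response up to 50 uM; loss of signal vs DMSO.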

[8] = biological target: human Fibroblast Growth Factor Receptor 1 (FGFR1), FGFR1 (gene 2260) (UniProt P11362); experiment: NVS_ENZ_hFGFR1: NovaScreen (NVS) Enzymatic Assay for human Fibroblast Growth Factor Receptor 1 (FGFR1) (AID 2283159)
Outline: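 Cell-free recombinant kinase with fluorescent substrate, product separated by electrophoretic mobility shift; read 1 hour after dosing, loss of signal relative to DMSO. Initial screen in duplicate at 25 uM, actives followed in concentration series.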

[9] = biological target: Histone deacetylase 3 (Homo sapiens) (UniProt O15379); experiment: NVS_ENZ_hHDAC3: NovaScreen (NVS) Enzymatic Assay for human Histone Deacetylase 3 (HDAC3) (AID 2283163)
Sequence of Histone deacetylase 3 (Homo sapiens) (O15379 whole entry, looked up): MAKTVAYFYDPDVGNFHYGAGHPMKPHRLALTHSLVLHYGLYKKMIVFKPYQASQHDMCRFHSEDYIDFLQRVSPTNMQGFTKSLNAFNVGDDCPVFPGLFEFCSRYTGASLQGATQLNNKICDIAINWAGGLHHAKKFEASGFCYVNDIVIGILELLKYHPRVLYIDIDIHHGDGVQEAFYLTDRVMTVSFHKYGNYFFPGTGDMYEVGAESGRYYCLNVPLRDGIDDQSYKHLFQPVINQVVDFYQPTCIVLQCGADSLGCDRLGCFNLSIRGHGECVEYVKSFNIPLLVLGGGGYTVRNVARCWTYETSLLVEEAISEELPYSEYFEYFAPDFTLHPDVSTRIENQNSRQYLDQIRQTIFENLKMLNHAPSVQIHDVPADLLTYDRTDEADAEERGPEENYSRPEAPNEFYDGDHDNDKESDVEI
Outline: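 Recombinant human HDAC3 with fluorescent substrate, 1 h after dosing; product separated from substrate by electrophoretic mobility shift and read by fluorescence. Primary screen at 25 uM in duplicate; actives (e.g. ≥30% inhibition) retested in concentration-response up to 50 uM.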

[10] = biological target: Protein deacetylase HDAC6 (Homo sapiens) (UniProt Q9UBN7); experiment: NVS_ENZ_hHDAC6: NovaScreen (NVS) Enzymatic Assay for human Histone Deacetylase 6 (HDAC6) (AID 2283164)
Sequence of Protein deacetylase HDAC6 (Homo sapiens) (Q9UBN7 whole entry, looked up): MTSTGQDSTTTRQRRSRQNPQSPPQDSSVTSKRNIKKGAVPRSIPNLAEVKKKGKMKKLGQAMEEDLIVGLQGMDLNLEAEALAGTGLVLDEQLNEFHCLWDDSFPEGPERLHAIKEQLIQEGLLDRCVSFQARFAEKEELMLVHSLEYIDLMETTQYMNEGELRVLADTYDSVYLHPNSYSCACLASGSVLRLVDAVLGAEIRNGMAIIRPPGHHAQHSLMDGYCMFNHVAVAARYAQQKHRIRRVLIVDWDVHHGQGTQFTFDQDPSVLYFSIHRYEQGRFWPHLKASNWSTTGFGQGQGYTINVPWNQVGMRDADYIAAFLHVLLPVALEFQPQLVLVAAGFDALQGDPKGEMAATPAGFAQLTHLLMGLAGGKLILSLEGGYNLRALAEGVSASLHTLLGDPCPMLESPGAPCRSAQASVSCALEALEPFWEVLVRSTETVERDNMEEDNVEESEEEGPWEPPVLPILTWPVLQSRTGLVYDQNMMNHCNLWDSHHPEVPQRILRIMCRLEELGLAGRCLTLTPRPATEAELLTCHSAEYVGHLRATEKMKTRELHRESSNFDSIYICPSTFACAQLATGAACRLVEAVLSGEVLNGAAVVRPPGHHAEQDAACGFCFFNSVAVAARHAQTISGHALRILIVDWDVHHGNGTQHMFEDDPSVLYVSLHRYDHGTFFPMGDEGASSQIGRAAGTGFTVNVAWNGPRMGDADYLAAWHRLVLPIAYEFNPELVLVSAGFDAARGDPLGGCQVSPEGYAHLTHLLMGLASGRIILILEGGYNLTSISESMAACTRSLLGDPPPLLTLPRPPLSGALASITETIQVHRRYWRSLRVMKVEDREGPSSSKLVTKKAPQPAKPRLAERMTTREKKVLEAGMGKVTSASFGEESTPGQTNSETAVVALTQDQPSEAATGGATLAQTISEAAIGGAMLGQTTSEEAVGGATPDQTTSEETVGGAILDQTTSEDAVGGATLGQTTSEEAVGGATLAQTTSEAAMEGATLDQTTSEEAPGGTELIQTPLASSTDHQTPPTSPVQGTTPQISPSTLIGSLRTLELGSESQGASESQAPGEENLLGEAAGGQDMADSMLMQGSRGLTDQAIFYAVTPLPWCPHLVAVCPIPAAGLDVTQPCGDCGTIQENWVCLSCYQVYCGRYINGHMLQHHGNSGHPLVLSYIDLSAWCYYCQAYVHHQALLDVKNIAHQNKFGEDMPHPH
Outline: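 Recombinant human HDAC6 with fluorescent substrate, 1 h; product separated from substrate by electrophoretic mobility shift. Primary screen in duplicate at 25 uM; actives retested singly in concentration-response up to 50 uM, fitted relative to DMSO.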

[11] = biological target: human LYN Proto-Oncogene, Src family Tyrosine Kinase (LynA), LYN (gene 4067) (UniProt P07948); experiment: NVS_ENZ_hLynA: NovaScreen (NVS) Enzymatic Assay for human LYN Proto-Oncogene, Src family Tyrosine Kinase (LynA) (AID 2283173)
Outline: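 Recombinant kinase with fluorescent substrate; product separated from substrate by electrophoretic mobility shift and read 1 h after dosing. Duplicate screen at 25 uM, then concentration-response up to 50 uM; activity scored as signal loss against DMSO.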

[12] = biological target: human FYN Proto-Oncogene, Src family Tyrosine Kinase (Fyn), FYN (gene 2534) (UniProt P06241); experiment: NVS_ENZ_hFyn: NovaScreen (NVS) Enzymatic Assay for human FYN Proto-Oncogene, Src family Tyrosine Kinase (Fyn) (AID 2283161)
Outline: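 Recombinant enzyme with fluorescent substrate, product separated by electrophoretic mobility shift; read 1 h after dosing. Duplicate 25 uM single-point screen, actives retested in concentration series; loss of signal vs DMSO.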

[13] = biological target: human Ephrin type-A Receptor 2 (EphA2), EPHA2 (gene 1969) (UniProt P29317); experiment: NVS_ENZ_hEphA2: NovaScreen (NVS) Enzymatic Assay for human Ephrin type-A Receptor 2 (EphA2) (AID 2283155)
Outline: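 Cell-free recombinant EphA2 kinase with specific substrate, 1 h, fluorescence with electrophoretic mobility-shift separation of substrate and product. Primary screen at 25 uM in duplicate; hits retested in singleton concentration-response up to 50 uM, referenced to DMSO.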

[14] = biological target: human Ephrin type-B Receptor 2 (EphB2), EPHB2 (gene 2048) (UniProt P29323); experiment: NVS_ENZ_hEphB2: NovaScreen (NVS) Enzymatic Assay for human Ephrin type-B Receptor 2 (EphB2) (AID 2283156)
Outline: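 Recombinant kinase with fluorescent substrate, product separated by electrophoretic mobility shift, read 1 h after dosing. Duplicate 25 uM screen, then singleton concentration-response to 50 uM max; loss of signal versus DMSO.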

[15] = biological target: human Ephrin type-A Receptor 1 (EphA1), EPHA1 (gene 2041) (UniProt P21709); experiment: NVS_ENZ_hEphA1: NovaScreen (NVS) Enzymatic Assay for human Ephrin type-A Receptor 1 (EphA1) (AID 2283158);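 also: activity is signal loss versus DMSO meaning EphA1 kinase inhibition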
Outline: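 Biochemical kinase assay run cell-free; 1 h incubation; readout is fluorescence with mobility-shift separation of product. Concentration-response up to 50 uM for actives from a 25 uM screen.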

[16] = biological target: Glycogen synthase kinase-3 beta (Homo sapiens) (UniProt P49841); experiment: NVS_ENZ_hGSK3b: NovaScreen (NVS) Enzymatic Assay for human Glycogen Synthase Kinase-3 beta (GSK3b) (AID 2283165)
Outline: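 Recombinant enzyme with specific fluorescent substrate, 1 h, product separated by electrophoretic mobility shift. Primary duplicate screen at 25 uM; actives (e.g. 30% inhibition) followed in singleton concentration-response to 50 uM. Signal loss fitted versus DMSO.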

[17] = biological target: human Janus Kinase 2 (Jak2), JAK2 (gene 3717) (UniProt O60674); experiment: NVS_ENZ_hJak2: NovaScreen (NVS) Enzymatic Assay for human Janus Kinase 2 (Jak2) (AID 2283169)
Outline: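 Cell-free recombinant human JAK2 enzyme activity assay, fluorescence/electrophoretic mobility shift read 1 h after dosing. Screened in duplicate at 25 uM, then concentration-response up to 50 uM; activity as signal loss relative to DMSO.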

`COC(=O)C=C(C)OP(=O)(OC)OC` was tested, and the outcome [1] was “inactive” and the AC50 [2] was 13.4 µM (active).

For `CCCCOC(=O)c1ccccc1C(=O)OCCCC`, the outcome [3] was “inactive”, the AC50 [2] was 11 µM (active) and the outcome [2] was “inactive”.

In the case of `Cc1cc(Cl)ccc1OCC(=O)O`, the AC50 [4] was 16.2 µM (active).

`CON(C)C(=O)Nc1ccc(Cl)c(Cl)c1` was tested, and the outcome [4] was “inactive”.

For `O=C(O)COc1nc(Cl)c(Cl)cc1Cl`, the AC50 [4] was 13.9 µM (active).

`C=CCC1=C(C)[C@@H](OC(=O)[C@@H]2[C@@H](C=C(C)C)C2(C)C)CC1=O` was tested, and the outcome [5] was “inactive” and the outcome [6] was “inactive”.

With `CCNc1nc(Cl)nc(NCC)n1` the outcome [7] was “inactive” and the outcome [6] was “inactive”.

With `CCCCNC(=O)OCC#CI` the outcome [8] was “inactive”, the AC50 [9] was 17.5 µM (active) and 14.6 µM (active) and the AC50 [10] was 25 µM (active). The outcome [10] was “inactive” and the outcome [11] was “inactive”.

With `COC(=O)C(C)Oc1ccc(Oc2ccc(Cl)cc2Cl)cc1` (stereo not drawn) the outcome [3] was “inactive”.

`O=C(Nc1ccccc1)Nc1ccnc(Cl)c1` was tested, and the outcome [12] was “inactive”.

In the case of `COc1ccc(C(c2ccc(OC)cc2)C(Cl)(Cl)Cl)cc1`, the outcome [3] was “inactive” and the outcome [6] was “inactive”.

In the case of `COP(=S)(OC)Oc1nc(Cl)c(Cl)cc1Cl`, the outcome [1] was “inactive” and the outcome [2] was “inactive”.

With `CCCN(CCC)c1c([N+](=O)[O-])cc(S(N)(=O)=O)cc1[N+](=O)[O-]` the outcome [7] was “inactive”, the outcome [13] was “inactive” and the outcome [14] was “inactive”. For the same molecule, the outcome [15] was “inactive”, the outcome [8] was “inactive” and the outcome [16] was “inactive”. The outcome [17] was “inactive”.

In the case of `COP(N)(=O)SC` (stereo not drawn), the outcome [14] was “inactive”.

`N#Cc1cc(Br)c(O)c(Br)c1` was tested, and the AC50 [4] was 13 µM (active), the outcome [3] was “inactive” and the outcome [13] was “inactive”. For the same molecule, the outcome [15] was “inactive”.

For `CS/C(C)=N/OC(=O)N(C)SN(C)C(=O)O/N=C(\C)SC`, the AC50 [2] was 3.07 µM (active) and the outcome [10] was “inactive”.

With `CCNc1nc(Cl)nc(NC(C)C)n1` the outcome [7] was “inactive”.
